Potency data for 34 compounds are collected here from PubChem BioAssay (NCATS).

Inconclusive results are not listed. Where a call stands in place of a potency, no number is given. Calls of active or inactive are those of the source. The call rests on the fitted dose curve; in most records, active means well fitted cell-killing curve with a large enough effect; inconclusive means small, poorly fitted or top-dose-only effect, or effect the other way; inactive means no such curve, though single readings can be large or run the other way.
Further: nearly all actives have a fitted effect of over 35% in size.
Potency means the concentration at half of the fitted maximal effect.

The nature of one test: Quantitative High-Throughput drug screen in 47 multiple myeloma cell lines against the NCATS MIPE library collection: LP1_DSMZ cell viability assay (AID 1918982). Particulars: LP1 myeloma viability, CellTiter-Glo ATP luminescence, 48 h; series mostly up to 45.8 µM. In a few lines: (§1)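 Inhibition of viability over 48 h was scored by ATP content (CellTiter-Glo) in 500-cell wells. Zero and full viability were defined by media-only and DMSO-only wells.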
Background: Cellular ATP, detected with luciferase, serves as a proxy for viable cell number.
Regarding `CCC(=O)NC[C@H](Cc1ccc(OCCc2nc(-c3ccccc3)oc2C)cc1)NC(C)=CC(=O)c1ccc(C(F)(F)F)cc1`, the Potency was 18.7 µM (active).

With `COc1cc2c(cc1OC)CN(CCc1ccc(NC(=O)c3cc(OC)c(OC)cc3NC(=O)c3cnc4ccccc4c3)cc1)CC2`, the Potency result was “inactive”. On the same count and under the same terms, then `CC#CCn1c(N2CCC[C@@H](N)C2)nc2c1c(=O)n(Cc1nc(C)c3ccccc3n1)c(=O)n2C`, with “inactive”. Turning to `CCc1ccc(C=C2SC(=S)NC2=O)cc1`, the Potency result is “inactive”.

`COc1cccc([C@@H](C)NCCCc2ccccc2Cl)c1`: the Potency entry was “inactive”.

As to `c1cc(-c2sc(-c3ccncc3)c(-c3ccncc3)c2-c2ccncc2)ccn1`, the Potency result is “inactive”. `Cc1c(O)cccc1C(=O)N[C@@H](CSc1ccccc1)[C@H](O)CN1C[C@H]2CCCC[C@@H]2C[C@@H]1C(=O)NC(C)(C)C`: the Potency is 20.9 µM (active). On the same count and under the same terms, the result for `CCn1cc(C(=O)O)c(=O)c2ccc(C)nc21` reads “inactive”.

On to `C[C@]12CCC3c4ccc(O)cc4CCC3C1CCC2=O` (stereo partly drawn), for which the Potency is 18.7 µM (active). The same measure, in the same setting: then `CC(C)=CC[C@@H](O)C1=CC(=O)c2c(O)ccc(O)c2C1=O`, with 3.32 µM (active); and `CCOC1OC(=O)C[C@H]1NC(=O)[C@@H]1CCCN1C(=O)[C@@H](NC(=O)c1ccc(N)c(Cl)c1)C(C)(C)C` (stereo partly drawn), with “inactive”; and `Nc1ncnc2ccccc12`, with “inactive”. In the case of `Nc1ncnc2c1nc(Cl)n2[C@@H]1O[C@H](CO)[C@@H](O)[C@@H]1O`, the Potency is 20.9 µM (active). Same read-out and setting: then `CC(C)C(C)C=CC(C)C1CCC2C3=CC=C4CC(O)CCC4(C)C3CCC21C` (stereo not drawn), with “inactive”. On to `NC1CCC(Nc2nc(Nc3ccc(C(=O)N4CCCCC4)cc3)c3ncn(-c4cccc(F)c4)c3n2)CC1` (stereo not drawn), for which the Potency result was “inactive”. Still for that read-out and setting: then `C=C1C(=O)OC(CCCCCCCC)C1C(=O)O` (stereo not drawn), with “inactive”; and `CC1(C)CCC2=C(O1)c1ccccc1C(=O)C2=O`, with 20.9 µM (active).

On to `Cn1cc(C=C2C(=O)Nc3cccnc32)c2ccccc21`, for which the Potency entry is “inactive”. As for `CN(C)Cc1ccc(-c2nc3cccc4c3n2CCNC4=O)cc1`, the Potency was 23.5 µM (active). Turning to `O=c1[nH]cnc2c1ncn2[C@H]1CC[C@@H](CO)O1`, the Potency result is “inactive”.

As for `Cc1cc(OCCCc2c(C(=O)O)n(Cc3cccnc3)c3c(-c4c(COc5ccc(N6CCN([S+](C)(=O)[O-])CC6)cc5)nn(C)c4C)cccc23)cc(C)c1Cl`, the Potency is 14.8 µM (active). As for `COC(=O)C1=CO[C@@H](O)[C@@H]2C(CO)=CC[C@@H]12`, the Potency result is “inactive”. For the compound `CCCCCNC(=O)N1CCC(CN(Cc2ccc(Cl)cc2)Cc2ccc([N+](=O)[O-])s2)C1` (stereo not drawn), the Potency is 29.6 µM (active). Still for that read-out and setting: then `Cc1nnc(C(C)C)n1C1C[C@H]2CC[C@@H](C1)N2CC[C@H](NC(=O)C1CCC(F)(F)CC1)c1ccccc1` (stereo partly drawn), with “inactive”.

With `Cc1ccc(F)c(NC(=O)Nc2ccc(-c3cccc4[nH]nc(N)c34)cc2)c1`, the Potency is 16.6 µM (active). As to `COc1ccc(-c2coc3cc(O)cc(O)c3c2=O)cc1`, the Potency result was “inactive”. As for `CC[C@@]1(O)C[C@H](O[C@H]2C[C@H](N(C)C)[C@H](O[C@H]3C[C@H](O)[C@H](O[C@H]4CCC(=O)[C@H](C)O4)[C@H](C)O3)[C@H](C)O2)c2c(cc3c(c2O)C(=O)c2c(O)cccc2C3=O)[C@@H]1C(=O)OC`, the Potency was 1.05 µM (active).

A further test is described as follows: Quantitative High-Throughput drug screen in 47 multiple myeloma cell lines against the NCATS MIPE library collection: KMS28PE_JCRB cell viability assay (AID 1918983). Particulars: KMS28PE multiple myeloma viability, CellTiter-Glo ATP, 48 h; series mostly up to 45.8 µM. In a few lines:
as §1
On to `CCC(=O)NC[C@H](Cc1ccc(OCCc2nc(-c3ccccc3)oc2C)cc1)NC(C)=CC(=O)c1ccc(C(F)(F)F)cc1`, for which the Potency is 23.5 µM (active). Same read-out and setting: the result for `CC#CCn1c(N2CCC[C@@H](N)C2)nc2c1c(=O)n(Cc1nc(C)c3ccccc3n1)c(=O)n2C` reads “inactive”; that for `CCc1ccc(C=C2SC(=S)NC2=O)cc1`, “inactive”; that for `COc1cccc([C@@H](C)NCCCc2ccccc2Cl)c1`, “inactive”.

Take `Cc1c(O)cccc1C(=O)N[C@@H](CSc1ccccc1)[C@H](O)CN1C[C@H]2CCCC[C@@H]2C[C@@H]1C(=O)NC(C)(C)C`: the Potency is 20.9 µM (active). Take `CC(C)(C)OC(=O)N[C@H]1CCCCCC=C[C@@H]2C[C@@]2(C(=O)NS(=O)(=O)C2CC2)NC(=O)[C@@H]2C[C@@H](OC(=O)N3Cc4cccc(F)c4C3)CN2C1=O`: the Potency result was “inactive”. Take `CC(C)=CC[C@@H](O)C1=CC(=O)c2c(O)ccc(O)c2C1=O`: the Potency is 1.05 µM (active).

`NC(=O)NN=Cc1ccc([N+](=O)[O-])o1`: the Potency entry is “inactive”. Same read-out and setting: then `Nc1ncnc2c1nc(Cl)n2[C@@H]1O[C@H](CO)[C@@H](O)[C@@H]1O`, with 18.7 µM (active); and `CC(C)(C)NC(=O)Nc1cccc(Nc2ncc(F)c(NC(C)(C)CO)n2)c1`, with “inactive”; and `O=C(NOCC(O)CO)c1cc(Br)c(F)c(F)c1Nc1ccc(I)cc1F` (stereo not drawn), with “inactive”. For `CC(C)C(C)C=CC(C)C1CCC2C3=CC=C4CC(O)CCC4(C)C3CCC21C` (stereo not drawn), the Potency is 16.6 µM (active). `Cn1cc(C=C2C(=O)Nc3cccnc32)c2ccccc21`: the Potency entry is “inactive”. In the case of `Cc1cc(OCCCc2c(C(=O)O)n(Cc3cccnc3)c3c(-c4c(COc5ccc(N6CCN([S+](C)(=O)[O-])CC6)cc5)nn(C)c4C)cccc23)cc(C)c1Cl`, the Potency is 23.5 µM (active). On the same count and under the same terms, then `CCCCCNC(=O)N1CCC(CN(Cc2ccc(Cl)cc2)Cc2ccc([N+](=O)[O-])s2)C1` (stereo not drawn), with 20.9 µM (active); and `Cc1nnc(C(C)C)n1C1C[C@H]2CC[C@@H](C1)N2CC[C@H](NC(=O)C1CCC(F)(F)CC1)c1ccccc1` (stereo partly drawn), with “inactive”; and `O=C(O)C(O)Cc1ccc(O)c(O)c1` (stereo not drawn), with 23.5 µM (active).

Regarding `COc1ccc(-c2coc3cc(O)cc(O)c3c2=O)cc1`, the Potency entry is “inactive”. Consider `Cc1ccc([C@@H]2O[C@H](CO)[C@@H](O)[C@H](O)[C@@H]2O)cc1Cc1ccc(-c2ccc(F)cc2)s1`, for which the Potency result is “inactive”.

For the compound `OC[C@H]1O[C@@H](Oc2cc(O)cc(C=Cc3ccc(O)cc3)c2)[C@H](O)[C@@H](O)[C@H]1O`, the Potency result is “inactive”. Take `CC[C@@]1(O)C[C@H](O[C@H]2C[C@H](N(C)C)[C@H](O[C@H]3C[C@H](O)[C@H](O[C@H]4CCC(=O)[C@H](C)O4)[C@H](C)O3)[C@H](C)O2)c2c(cc3c(c2O)C(=O)c2c(O)cccc2C3=O)[C@@H]1C(=O)OC`: the Potency is 0.418 µM (active).
